The target of this assay is Ubiquitin carboxyl-terminal hydrolase 2 (Homo sapiens) (UniProt O75604). The assay is described as follows: Ub-rhodamine 110 based assay for inhibitors Ubiquitin-specific Protease USP2a. Also: nearly all actives have a fitted effect of over 50% in size. In short, it runs like this:
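Kinetic fluorescence (485/531 nm) read each minute over 7 min after adding Ub-Rhod110 (150 nM final) to USP2a (5 nM final). The enzyme had 30 min RT exposure to compounds beforehand in Tris pH 8.0 buffer with CaCl2, CHAPS and beta-ME.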

SMILES strings stand for the structures. Inconclusive results are not listed. Entries that show only a call come without a potency. Activity calls are given as the source filed them. Calls follow the shape of the dose curve; as a rule, active = well fitted inhibition curve with a large enough effect; inconclusive = small, poorly fitted or top-dose-only effect, or effect the other way; inactive = flat fitted curve, though single readings scatter.

Drawing on PubChem BioAssay AID493170 (National Center for Advancing Translational Sciences (NCATS), 2011), this text covers Potency for 78 molecules.
Potency is read from the fitted curve at half-maximal effect.

Ubiquitin carboxyl-terminal hydrolase 2 (Homo sapiens), sequence (O75604 whole entry, looked up): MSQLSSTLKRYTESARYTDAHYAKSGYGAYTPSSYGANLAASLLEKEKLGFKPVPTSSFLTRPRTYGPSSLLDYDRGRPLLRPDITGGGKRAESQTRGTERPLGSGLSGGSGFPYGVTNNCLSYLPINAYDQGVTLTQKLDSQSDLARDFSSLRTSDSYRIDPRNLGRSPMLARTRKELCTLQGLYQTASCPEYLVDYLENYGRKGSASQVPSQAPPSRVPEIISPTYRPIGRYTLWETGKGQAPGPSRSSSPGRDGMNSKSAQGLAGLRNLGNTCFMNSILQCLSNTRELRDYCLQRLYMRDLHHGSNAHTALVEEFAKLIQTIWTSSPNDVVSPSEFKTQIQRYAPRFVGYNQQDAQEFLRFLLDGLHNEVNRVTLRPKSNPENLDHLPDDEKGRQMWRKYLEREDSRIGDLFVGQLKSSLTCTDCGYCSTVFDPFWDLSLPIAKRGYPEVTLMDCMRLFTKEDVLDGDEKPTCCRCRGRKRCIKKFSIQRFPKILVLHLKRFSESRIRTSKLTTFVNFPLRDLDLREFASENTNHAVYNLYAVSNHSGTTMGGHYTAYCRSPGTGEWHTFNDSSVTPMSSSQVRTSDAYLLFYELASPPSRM

Take `CCOC(=O)c1c(-c2ccc(C)o2)csc1NC(=O)COC(=O)c1ccc(NC(N)=O)cc1`: the Potency was 7.08 µM (active).

Take `COc1ccc(/C=N\NC(=O)c2cc(O)c(O)c(O)c2)cc1COc1ccc(C(=O)OCC(C)C)cc1`: the Potency is 2.82 µM (active).

With `COc1ccc(S(=O)(=O)N2CCCCC2)cc1NC(=O)Cc1c[nH]c2ccccc12`, the Potency result was “inactive”.

Turning to `Cc1ccc2nc(NCCCNC(=O)c3cnccn3)c(C#N)cc2c1`, the Potency entry was “inactive”.

Turning to `O=C(CN1CCOCC1)Nc1ccc(C2CCCCC2)cc1`, the Potency result is “inactive”.

Take `COc1ccc(-c2cc(C(F)(F)F)nc(S(C)(=O)=O)n2)cc1`: the Potency result is “inactive”.

In the case of `CC(NC(=O)COc1ccccc1-c1ccccc1)c1ccccc1` (stereo not drawn), the Potency entry was “inactive”.

As to `O=C(CSCCO)Nc1cccc2ccccc12`, the Potency entry was “inactive”.

Take `CC(C)OCCCNC(=O)CN1C(=O)CC(C)(C)S(=O)(=O)c2ccccc21`: the Potency result is “inactive”.

Regarding `CC(C)(C)C1CCC2(CC1)Nc1cccc3cccc(c13)N2`, the Potency result is “inactive”.

Turning to `Cc1ccc(-c2nc(N/N=C/c3ccncc3)c3ccccc3n2)cc1`, the Potency was 11.2 µM (active).

As for `O=C(O[C@@H]1OC2COC(=O)c3cc(O)c(O)c(O)c3-c3c(cc(O)c(O)c3O)C(=O)O[C@@H]([C@H]1O)[C@@H]2O)c1cc(O)c(O)c(O)c1`, the Potency is 3.16 µM (active).

Turning to `C#CCOCCOCCOCCNc1nc(N2CCN(C(=O)CCCCCCCCCCNC(=O)[C@H]([C@@H](C)CC)n3cc(CCCCCN)nn3)CC2)nc(N2CCN(C(=O)CCCCCCCCCCNC(=O)[C@H]([C@@H](C)CC)n3cc(CCCCN=C(N)N)nn3)CC2)n1`, the Potency was 12.6 µM (active).

`CCOc1ccc(CCn2c(-c3ccco3)nc3ccccc3c2=O)cc1OCC`: the Potency entry is “inactive”.

With `CCOC(=O)C(C)Sc1nnc(Cn2c(=O)sc3ccccc32)n1-c1ccccc1` (stereo not drawn), the Potency result is “inactive”.

For the molecule `O=C(N/N=C1\CC(c2ccccc2)Oc2ccccc21)c1ccc(O)cc1` (stereo not drawn), the Potency result is “inactive”.

Consider `Cc1cc(/C=C2\C(=N)N3N=C(c4ccco4)SC3=NC2=O)c(C)n1Cc1ccccc1`, for which the Potency was 7.08 µM (active).

Regarding `CCCOC(=O)CCCCC1SCC(NC(=O)OC)C1NC(=O)OC` (stereo not drawn), the Potency result was “inactive”.

As for `Cc1ccc(SCC(=O)NCC(C)C)cc1`, the Potency entry is “inactive”.

For the molecule `O=C(Nn1c(SCc2ccc([N+](=O)[O-])cc2)nc2ccccc2c1=O)c1ccc(F)cc1`, the Potency is 10 µM (active).

As for `CC(C)(C)NC(=O)C(c1ccco1)N(C(=O)c1ccc(CN2CCOCC2)o1)c1ccccc1` (stereo not drawn), the Potency entry was “inactive”.

`COc1ccc(Cc2nnc(NC(=O)Cc3cccs3)s2)cc1`: the Potency was 1.41 µM (active).

Take `c1ccc(CN2CCN(CCOCCOc3cccc4ccccc34)CC2)cc1`: the Potency result was “inactive”.

`O=C(COc1ccccc1)N1CCN(C(=O)Cc2ccccc2)CC1`: the Potency entry is “inactive”.

As for `O=C1c2ccccc2C(=O)N1CCCCn1c(=O)oc2ccccc21`, the Potency result was “inactive”.

For the molecule `O=C(OCc1ccccc1)C1CCCN1C(=O)c1cccs1` (stereo not drawn), the Potency entry was “inactive”.

On to `Cc1ccc(/C=C2/SC(=S)N(c3ccc(S(=O)(=O)Nc4nccs4)cc3)C2=O)cc1`, for which the Potency is 3.55 µM (active).

As for `CCc1nnc(NC(=O)CSc2nccn2-c2cccc(C)c2)s1`, the Potency entry is “inactive”.

Turning to `NC1=NC2(CCC(c3ccccc3)CC2)n2c(nc3ccccc32)N1` (stereo not drawn), the Potency result is “inactive”.

On to `O=C(Oc1ccccc1C(=O)Nc1ccccc1)c1ccccc1Br`, for which the Potency entry is “inactive”.

For `FC(F)(F)C1=Nc2cccc3cccc(c23)N1`, the Potency result is “inactive”.

For the molecule `CCOc1ccccc1N(CC(=O)NC(C)(C)C)C(=O)c1ccc(CN2CCOCC2)o1`, the Potency result is “inactive”.

For the molecule `CCOC(=O)C1CCCN(CC(=O)Nc2c(C(=O)OC)[nH]c3ccc(C)cc23)C1` (stereo not drawn), the Potency result is “inactive”.

Consider `COC(=O)c1c(O)c2c([nH]c1=O)CCCC2`, for which the Potency result is “inactive”.

With `Nc1ccc(C2=Nc3cccc4cccc(c34)N2)cc1`, the Potency is 12.6 µM (active).

Take `O=C(Cc1cc(=O)[nH]c(=O)[nH]1)NCC1CCCO1` (stereo not drawn): the Potency result is “inactive”.

On to `Cc1ccc(C(=O)N/C(=C/c2cccs2)C(=O)NCc2ccco2)cc1`, for which the Potency result was “inactive”.

For `N#CNC(=Nc1cccc(F)c1)SCc1cccc(F)c1`, the Potency entry is “inactive”.

For `CC(C)(C)c1cc(Br)ccc1OCC(=O)Nc1ncn[nH]1`, the Potency result is “inactive”.

Consider `O=C(N/C(=C/c1cccnc1)C(=O)N1CCOCC1)c1ccco1`, for which the Potency entry was “inactive”.

As to `COc1ccc(S(=O)(=O)NCCSCc2ccco2)cc1OC`, the Potency was 10 µM (active).

Take `C=CCn1c(NCc2cc(C)ccc2O)nc2ccccc21`: the Potency result is “inactive”.

On to `COc1ccc(S(=O)(=O)N(C)CC(=O)Nc2cccc(C(C)=O)c2)cc1Cl`, for which the Potency result is “inactive”.

As to `O=C(COc1ccccc1)NCc1nnc(SCC(=O)Nc2nccs2)n1-c1ccccc1`, the Potency entry was “inactive”.

`COCCNCC(=O)N1CCCCCC1`: the Potency entry was “inactive”.

For the molecule `Nn1c(Nc2ccccc2)nc2ccccc2c1=O`, the Potency result is “inactive”.

Regarding `CN(CC(=O)Nc1cccc2ccccc12)C(=O)c1ccc(NC(=O)CC#N)cc1`, the Potency was 11.2 µM (active).

Regarding `C#CCOCCOCCOCCNc1nc(N2CCN(C(=O)CCCCCCCCCCNC(=O)[C@H]([C@@H](C)CC)n3cc(CCCCCN)nn3)CC2)nc(N2CCN(C(=O)CCCCCCCCCCNC(=O)[C@H](CCCCN)n3cc(CCCC(=O)O)nn3)CC2)n1`, the Potency entry is “inactive”.

Regarding `O=C1Nc2ccccc2SC(c2ccccc2)C1O` (stereo not drawn), the Potency was 3.98 µM (active).

As for `CCc1c(O)nc(SCC(=O)Nc2ccccc2OC)[nH]c1=O`, the Potency result was “inactive”.

In the case of `Nc1ccccc1S(=O)(=O)NC1=NCCCCC1`, the Potency entry was “inactive”.

Take `CC(OC(=O)c1nsc(Cl)c1Cl)C(=O)NCc1ccco1` (stereo not drawn): the Potency result was “inactive”.

On to `C[C@](N)(Cc1ccc(O)c(O)c1)C(=O)O`, for which the Potency result was “inactive”.

Regarding `O=C(c1ccc([N+](=O)[O-])cc1)N(Cc1ccc(Cl)cc1)N1C(=O)CCCC1=O`, the Potency result was “inactive”.

Turning to `O=C(Nc1nnc(SCC(=O)N2CCCC2)s1)C1CC(=O)N(c2ccc(F)cc2)C1` (stereo not drawn), the Potency was 11.2 µM (active).

As for `Nc1cc(=O)[nH]c(SCc2cccc(Cl)c2)n1`, the Potency result was “inactive”.

`Cc1cc(SCC(=O)NC2CCCCC2)nc2ccccc12`: the Potency result was “inactive”.

For the molecule `Fc1ccc(-c2nnn(Cc3nc4ccccc4s3)n2)cc1`, the Potency entry is “inactive”.

As for `Nc1ccc2nc(-c3ccc(N)c(Cl)c3)[nH]c2c1`, the Potency entry was “inactive”.

Consider `CC1=C(C(=O)OC(C)C)C(C)C(C(=O)OC(C)C)=C(C)N1`, for which the Potency entry was “inactive”.

As to `NS(=O)(=O)c1ccc(N=Nc2c(O)c(C(=O)O)cc3ccccc23)cc1`, the Potency is 5.62 µM (active).

Take `O=[N+]([O-])c1c(NCCO)cc(N2CCN(Cc3ccc4c(c3)OCO4)CC2)c2nonc12`: the Potency result was “inactive”.

As to `Cc1ccc(S(=O)(=O)Nc2ccccc2C(=O)Nc2nc(-c3ccc(F)cc3)cs2)cc1`, the Potency was 7.08 µM (active).

Take `CCOc1ccc(NC(=O)CSc2nnc(Cn3c(=O)sc4ccccc43)n2C)cc1`: the Potency result is “inactive”.

For `COC(=O)C1Sc2[nH]c(=O)sc2C(c2ccc(Cl)cc2)C1C(=O)OC` (stereo not drawn), the Potency entry is “inactive”.

As for `CN(C)CCOCCP(=O)(c1ccccc1)c1ccccc1`, the Potency result is “inactive”.

Regarding `O=C(N/N=C/c1ccc(-c2ccc(S(=O)(=O)Nc3ncccn3)cc2)o1)c1cc2ccccc2cc1O`, the Potency was 4.47 µM (active).

On to `Cc1cc(N2CCC(C(=O)NC3CC3)CC2)nc(-c2ccccc2)n1`, for which the Potency result was “inactive”.

As for `N#Cc1c(-c2cccs2)nc(SCc2ccc(Cl)cc2)[nH]c1=O`, the Potency was 10 µM (active).

With `COc1ccc2[nH]c(=O)c(CN(C3CCCCC3)C(c3nnnn3Cc3ccco3)C(C)C)cc2c1` (stereo not drawn), the Potency is 3.98 µM (active).

As for `CCCCCCCCCCOC(=O)Cn1c(COc2ccccc2C)[n+](C)c2ccccc21`, the Potency entry was “inactive”.

As for `O=C(O)C(Cc1ccccc1)N1C(=O)/C(=C/C=C/c2ccco2)SC1=S` (stereo not drawn), the Potency is 11.2 µM (active).

Turning to `Cc1cc(C)c2c(N=CN(C)C)c(C(=O)N3CCN(c4ncccn4)CC3)sc2n1`, the Potency result was “inactive”.

`O=C(O)/C=C/c1ccc(S(=O)(=O)Nc2ccccc2C(=O)Nc2ccc(F)cc2)cc1`: the Potency entry is “inactive”.

For the molecule `CC1(C(=O)O)Sc2[nH]c(=O)sc2C2c3ccccc3OC(=O)C21` (stereo not drawn), the Potency entry was “inactive”.

As for `NS(=O)(=O)c1ccc(NC(=O)CN2CCCCC2)cc1`, the Potency result was “inactive”.

Regarding `CC1(C)CC(=O)C=C(NCc2cccs2)C1`, the Potency entry was “inactive”.

With `C=CC[C@H](CC(=O)N(CCO)Cc1ccccc1)C(=O)N[C@H](C)COC(=O)[C@@H](CC=C)CC(=O)OC(C)(C)C`, the Potency entry was “inactive”.
